ATXN viability: cell viability loss in ATXN counter-screen | S2 cells (HEK-293 line with an ATXN2-luciferase reporter) viability, CellTiter-Fluor protease fluorescence, 24 h | AID 651635 | 0.49% of 400,000 active | Potency, µM (top dose mostly 56.7 µM), most hits filed as cytotoxic; also: nearly all actives have a fitted effect of over 40% in size
HT1080-NT tox: kills 2HG-producing HT-1080-NT fibrosarcoma cells | HT-1080-NT fibrosarcoma viability, CellTiter-Glo ATP luminescence, 48 h | Potency, µM (doses to about 46.1 µM), without a hit: at the top dose activity, negative = less viability, usual class: cytotoxic | 1.6% of 360,000 active;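 also: NT is the 2HG producing partner of a matched IDH1 knockdown line; 0% = DMSO-treated cells and -100% = media-only wells without cells; nearly all actives have a fitted effect of over 55% in size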
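HT-1080-NT fibrosarcoma cells (2HG-overproducing), 750 cells/well in RPMI with 5% FBS, dosed after 2 h and incubated 48 h at 37C. CellTiter-Glo luminescence normalized to DMSO and no-cell wells; concentration-response curves fitted and classed.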
HT1080 IDH1KD tx: HT-1080 IDH1 knockdown cell toxicity (counter line) | HT-1080 IDH1 knockdown viability, ATP luminescence, 48 h | Potency, µM (titrated, usually from 46.1 µM), for inactives: at the top dose activity, negative = toxicity, most hits filed as cytotoxic | 2% of 360,000 active | AID 686971;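 also: 0% = DMSO wells and -100% = cell-free medium wells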
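Using the IDH1-knockdown HT-1080 line run in the same batch and compound series as the NT line, viability after 48 h at 37 °C was determined by CellTiter-Glo luminescence and expressed as % activity.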
KB-3-1 tox: KB-3-1 parental cell cytotoxicity. Potency, µM (top dose mostly 46.1 µM), hits mostly cytotoxic. 1.4% of 400,000 active. KB-3-1 viability, CellTiter-Glo ATP luminescence, 72 h; also: % is scaled to controls: 0 for no effect and ±100 for the full control effect; nearly all actives have a fitted effect of over 60% in size
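Luminescent ATP read-out (CellTiter-Glo) measures survival of drug-naive KB-3-1 cells after 72 h compound exposure at 37 °C. Titration series was screened from lowest to highest concentration, with DMSO vehicle plates as background controls.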
KB-V1 MDR tox: KB-V1 MDR subline cytotoxicity; KB-V1 MDR cells viability, CellTiter-Glo, 72 h; Potency, µM (titrated, usually from 46.1 µM), hits mostly cytotoxic; 3.4% of 400,000 active; AID 1347076; also: % is scaled to controls: 0 for no effect and ±100 for the full control effect; nearly all actives have a fitted effect of over 60% in size
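Potencies derive from concentration-effect curves fitted to normalized luminescence (CellTiter-Glo) of KB-V1 cells treated for 72 h at 37 degrees C in phenol-red-free DMEM containing 10% FBS.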
ATXN2 expr inh: inhibitors of ATXN2 expression; HEK-293 ATXN2-luciferase reporter, luminescence, 24 h; Potency, µM (series often up to 57 µM), inactives show at the highest dose activity change, negative = inhibition, hits mostly inhibitors; 0.72% of 360,000 active; AID 1745845; also: % is scaled to controls: 0 for no effect and ±100 for the full control effect; nearly all actives have a fitted effect of over 55% in size
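ATXN2-luciferase reporter cells (luciferase flanked by upstream and downstream ATXN2 gene portions) were treated 24 h at 37 °C with compounds at up to 57 uM. SteadyGlo luminescence gave expression; GF-AFC fluorescence gave viability.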
An asterisk follows results filed as active; ! = not active in a repeat; [ ] = remark or other dose. Rows were chosen to be rich in hits. Some 6.2% of all compounds tested hit in one or more screens of this group. Calls follow the shape of the dose curve; as a rule, active = well fitted curve in the direction sought with a large enough effect; inconclusive = small, poorly fitted or top-dose-only effect, or another doubt; inactive = no such curve, though single readings can be large; an effect the other way counts as inactive or inconclusive. Potency is read from the fitted curve at half-maximal effect.

How did CN(C)c1cc(N2CCOCC2)nc(C#N)n1 do in these assays?
HT1080-NT tox: 4%; HT1080 IDH1KD tx: 8%

Results for CCOc1ccc(-c2ccc(SC)nn2)cc1 ?
ATXN viability: inactive; HT1080-NT tox: 16µM*; HT1080 IDH1KD tx: 23µM*; KB-3-1 tox: inconclusive; KB-V1 MDR tox: 12µM*; ATXN2 expr inh: inconclusive

How did CCOC(=O)c1c(NC(=O)CN2C(=O)NC3(CCCCC3)C2=O)sc(C)c1-c1ccc(C)cc1 do in these assays?
ATXN viability: inactive; HT1080-NT tox: -3%; HT1080 IDH1KD tx: -9%; KB-3-1 tox: inconclusive; KB-V1 MDR tox: 21µM*; ATXN2 expr inh: 1%

How did Cn1c(=O)[nH]c(=O)c2c1nc(CN1CCN(c3cccc(Cl)c3)CC1)n2CCc1ccccc1 do in these assays?
ATXN viability: inactive; HT1080-NT tox: inconclusive; HT1080 IDH1KD tx: inconclusive; KB-3-1 tox: inactive; KB-V1 MDR tox: inconclusive; ATXN2 expr inh: -17%

What do the screens show for `CC(C)Cn1c2c(c(O)c(C(=O)Nc3ccc(F)cc3)c1=O)CCCC2`?
ATXN viability: inactive; HT1080-NT tox: 13%; HT1080 IDH1KD tx: 16%; KB-3-1 tox: inactive; KB-V1 MDR tox: inconclusive; ATXN2 expr inh: 2%

What do the screens show for `CCc1nn(CC(=O)NCCCc2ccccc2)c(=O)c2cc3ccccc3n12`?
KB-3-1 tox: inactive; KB-V1 MDR tox: inactive

What do the screens show for `CCC1CN(CCNC(=O)c2cccnc2OC)Cc2cc(OC)ccc2O1` (stereo not given)?
ATXN viability: inactive

What do the screens show for `O=C(Cn1cc(C(=O)C2CCCCC2)c2ccccc21)Nc1ccccc1Cl`?
ATXN viability: inconclusive; KB-3-1 tox: inactive; KB-V1 MDR tox: inconclusive; ATXN2 expr inh: -17%

What do the screens show for `O=C(c1cc(C(=O)NCCc2ccccc2)c(=O)n(CCc2ccccc2)c1)c1cc(Cl)ccc1O`?
ATXN viability: inactive; HT1080-NT tox: -15%; HT1080 IDH1KD tx: inconclusive; KB-3-1 tox: inconclusive; KB-V1 MDR tox: 2.3µM*; ATXN2 expr inh: -24%

How did COc1nn(-c2ccccc2)c(=O)c(Cl)c1Cl do in these assays?
ATXN viability: inconclusive; HT1080-NT tox: 12µM*; HT1080 IDH1KD tx: 13µM*; KB-3-1 tox: inconclusive; KB-V1 MDR tox: inactive; ATXN2 expr inh: inconclusive

What do the screens show for `Cc1ccc(CNC(=O)C(C)n2c(=O)cc(C(F)(F)F)c3c(C)nn(C)c32)cc1` (stereo not given)?
ATXN viability: inactive; KB-3-1 tox: inactive; KB-V1 MDR tox: inactive; ATXN2 expr inh: -9%

How did Cc1ccc(S(=O)(=O)CCC(=O)Nc2ccc(OC(F)(F)F)cc2)cc1 do in these assays?
KB-3-1 tox: inactive; KB-V1 MDR tox: inactive

What do the screens show for `CCc1ccc(CNC(=O)c2cc(-c3ccc(Br)s3)nc3ccccc23)cc1`?
ATXN viability: inactive; KB-3-1 tox: inactive; KB-V1 MDR tox: inactive; ATXN2 expr inh: 6%

What do the screens show for `Cc1ccc2c(c1)N(C)/C(=C/c1cccc[n+]1C)S2`?
ATXN viability: inactive; HT1080-NT tox: 21µM*; HT1080 IDH1KD tx: 10µM*; KB-3-1 tox: 0.92µM*; KB-V1 MDR tox: inactive; ATXN2 expr inh: inconclusive

Results for Cc1ccc(Nc2c(-c3ccccn3)nc3cccc(C)n23)cc1 ?
ATXN viability: inconclusive; HT1080-NT tox: 12µM*; HT1080 IDH1KD tx: 7.3µM*; KB-3-1 tox: 5.2µM*; KB-V1 MDR tox: 6.5µM*; ATXN2 expr inh: 6.3µM*

What do the screens show for `N#Cc1ccc(-c2cn(-c3ccccc3)c3[n+]2CCCS3)cc1`?
ATXN viability: inactive; HT1080-NT tox: 8%; HT1080 IDH1KD tx: 6%; KB-3-1 tox: inactive; KB-V1 MDR tox: inactive; ATXN2 expr inh: 1%

What do the screens show for `COc1ccc(-c2nc3ccc(C)cn3c2Nc2ccc3c(c2)OCO3)cc1`?
ATXN viability: inactive; KB-3-1 tox: inactive; KB-V1 MDR tox: inconclusive; ATXN2 expr inh: 24%

What do the screens show for `O=C(NCC1CCCO1)c1ccc(NC(=O)c2ccc(Br)cc2)cc1` (stereo not given)?
ATXN viability: inconclusive; HT1080-NT tox: 7%; HT1080 IDH1KD tx: 5%; KB-3-1 tox: inactive; KB-V1 MDR tox: inconclusive; ATXN2 expr inh: -32%

Results for COc1ccc(OC)c(CCNC(=O)c2cnn(-c3ccccc3)c2-n2cccc2)c1 ?
ATXN viability: inactive; KB-3-1 tox: inactive; KB-V1 MDR tox: inactive; ATXN2 expr inh: inconclusive

How did CCOC(=O)c1cnc2c(OC)cccc2c1Nc1cccc(O)c1 do in these assays?
ATXN viability: inactive; KB-3-1 tox: inconclusive; KB-V1 MDR tox: 13µM*; ATXN2 expr inh: -20%

Results for CC(=O)Nc1ccc(S(=O)(=O)NCCOc2ccc(Cl)cc2C)cc1 ?
ATXN viability: inactive; HT1080-NT tox: -26%; HT1080 IDH1KD tx: -15%; KB-3-1 tox: 8.2µM*; KB-V1 MDR tox: inactive; ATXN2 expr inh: -20%

Results for O=C(NNc1nc2ccccc2o1)c1ccccc1 ?
ATXN viability: inactive; HT1080-NT tox: -11%; HT1080 IDH1KD tx: -19%; KB-3-1 tox: inactive; KB-V1 MDR tox: inactive; ATXN2 expr inh: 1.6µM*

How did COc1ccc(CSC2=CS(=O)(=O)c3ccccc3N2)cc1 do in these assays?
ATXN viability: inactive; HT1080-NT tox: -8%; HT1080 IDH1KD tx: -13%; KB-3-1 tox: inactive; KB-V1 MDR tox: 23µM*; ATXN2 expr inh: -17%

How did Cc1ccc(CNc2ncnc3[nH]ncc23)o1 do in these assays?
KB-3-1 tox: inconclusive; KB-V1 MDR tox: inactive

Results for COC(=O)[C@@H]1CCCN1C(=O)c1c(OC)cc(=O)n2c1CCN(Cc1ccc(C)o1)CC2 ?
ATXN viability: inactive

What do the screens show for `O=C(Nc1ccc(Cl)cc1)Nc1ccc(Cl)c(C(F)(F)F)c1`?
ATXN viability: 16µM*!; ATXN2 expr inh: inconclusive

What do the screens show for `O=C(/C(=C\c1ccccc1)c1nc2ccccc2[nH]1)c1ccc(Cl)cc1`?
HT1080-NT tox: 3.7µM*; HT1080 IDH1KD tx: 3.3µM*; KB-3-1 tox: inconclusive; KB-V1 MDR tox: inconclusive; ATXN2 expr inh: inconclusive
